Experimental data: PubChem BioAssay (NCATS)
Inconclusive results are not listed. Calls come from the whole dose curve.

target: Atrial natriuretic peptide receptor 1 (Homo sapiens) (UniProt P16066); assay: Natriuretic polypeptide receptor (hNpr1) antagonism - Pilot CMLD screen (AID 1347052); conditions: HEK293 hNpr1 GloSensor cGMP luminescence, ANP-stimulated; series mostly up to 9.22 µM; activity change, negative = inhibition: at the top concentration;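 note: HEK293 cells with hNpr1 stimulated by hNppA peptide at 0.1 nM; cGMP level read as GloSensor luciferase luminescence after agonist stimulation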
Sequence (P16066 whole entry, looked up): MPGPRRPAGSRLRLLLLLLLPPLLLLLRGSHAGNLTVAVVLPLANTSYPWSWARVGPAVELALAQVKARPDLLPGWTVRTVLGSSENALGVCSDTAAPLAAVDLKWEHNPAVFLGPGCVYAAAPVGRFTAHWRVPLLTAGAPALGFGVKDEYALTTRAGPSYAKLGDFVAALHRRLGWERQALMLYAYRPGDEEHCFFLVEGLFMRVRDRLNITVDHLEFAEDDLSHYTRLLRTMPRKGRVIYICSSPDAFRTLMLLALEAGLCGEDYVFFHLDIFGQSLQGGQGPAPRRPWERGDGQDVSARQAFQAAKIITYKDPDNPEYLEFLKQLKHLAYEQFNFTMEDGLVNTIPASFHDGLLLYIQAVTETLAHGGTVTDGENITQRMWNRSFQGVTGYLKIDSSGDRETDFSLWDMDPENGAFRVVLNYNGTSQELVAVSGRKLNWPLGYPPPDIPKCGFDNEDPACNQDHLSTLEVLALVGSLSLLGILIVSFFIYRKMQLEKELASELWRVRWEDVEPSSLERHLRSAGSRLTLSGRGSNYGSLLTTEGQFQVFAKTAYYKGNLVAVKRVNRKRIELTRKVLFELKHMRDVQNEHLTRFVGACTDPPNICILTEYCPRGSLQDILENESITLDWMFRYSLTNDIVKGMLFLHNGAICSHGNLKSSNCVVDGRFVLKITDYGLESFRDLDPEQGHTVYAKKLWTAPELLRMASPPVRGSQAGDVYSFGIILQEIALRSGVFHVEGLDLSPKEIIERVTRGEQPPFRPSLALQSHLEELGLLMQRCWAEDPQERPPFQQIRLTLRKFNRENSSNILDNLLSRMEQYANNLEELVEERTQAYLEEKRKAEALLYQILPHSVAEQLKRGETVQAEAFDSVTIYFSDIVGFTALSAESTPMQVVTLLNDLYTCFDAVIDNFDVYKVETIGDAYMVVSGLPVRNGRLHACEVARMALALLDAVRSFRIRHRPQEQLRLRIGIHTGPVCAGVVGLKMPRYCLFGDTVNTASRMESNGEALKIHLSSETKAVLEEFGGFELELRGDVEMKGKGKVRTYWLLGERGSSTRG
% is set by controls: 0 for no effect and ±100 for the full control effect.

Activity change, negative = inhibition, inactive:
COC(=O)CC=C[C@@H](C)[C@H](NC(=O)OCC(Cl)(Cl)Cl)c1cccc(OC)c1 -0.559%
COC(=O)C1=C(C(=O)OC)[C@@H]2N(C)c3ccccc3[C@@]23CCC(=O)N(Cc2ccc(OC)cc2)C3=N1 8.03%
C=CCN1C(=O)[C@@]2(CC(C)=C[C@@H](COc3ccccc3)O2)c2ccccc21 -5.29%
COC(=O)C1=C(C(=O)OC)[C@@H]2N(CC=C(C)C)c3ccccc3[C@@]23CCC(=O)N(CCc2ccccn2)C3=N1 0.492%
CCCCCCC1=Cc2cc(OC)c(OC)cc2C(C(C(C)=O)C(=O)OCC)O1 (centres undefined) -1.05%
COC(=O)CCCC1=CC2=CC(=O)C(C)(OC(=O)c3cccs3)C(=O)C2=CN1c1ccc(OC)cc1 (centres undefined) 5.02%
CCN1C(=NCc2ccc(OC)cc2)NC(c2cccc(F)c2)C(C(=O)OC)=C1C (centres undefined) 2.03%
CC(C)CON=C1C[C@@H](O)[C@@H](O)[C@@H]2[C@H]3C(=O)N(Cc4ccc5c(c4)OCO5)C(=O)[C@@H]3CC[C@@H]12 1.36%
C=CCN1C(=O)[C@@]2(CC(C)=CC[C@@H](C)O2)c2c(Br)cccc21 2.24%
COC(=O)NC(c1ccc2c(c1)OCO2)C(C(=O)OC)C(=O)OC (centres undefined) -7.28%
COC(=O)N[C@H](C(C(=O)OC)=C(C)NCc1ccccc1)c1ccco1 0.116%
C=C(C)C(=O)C=Cc1ccc(Br)cc1 -6%
CCN1C(=NCCCOC(C)C)N[C@H](c2ccccc2)[C@H](C(=O)OC)[C@H]1C 4.41%
COC(=O)[C@@H]1C=C[C@H](C)[C@H](CCOc2ccccc2)O1 6.11%
C[C@@H]1CC[C@H]2C(=O)O[C@@H](Cc3ccccc3)CN2[C@@H]1c1ccc(Br)cc1 -0.939%
COC(=O)[C@H]1[C@@H](c2ccccc2)NC(=O)N(CCc2cc(OC)c(OC)c(OC)c2)[C@@H]1C 5.68%
CC#CCC1(C(=O)OC)C(=O)NC[C@H]1c1ccccc1 (some centres undefined) 0.0791%
CC(C)=CCC12CC3[C@@H](O)C(C(=O)c4ccccc4)(C1=O)C(=O)C(CC=C(C)C)(C2=O)C3(C)C (some centres undefined) -8.2%
COc1ccc(COC(=O)NN=C2C[C@@H](O)[C@@H](O)[C@@H]3[C@H]4C(=O)N(Cc5ccc6c(c5)OCO6)C(=O)[C@@H]4CC[C@H]23)cc1 -0.948%
COc1ccc(-c2cnnc(CCCn3ccnc3-c3ccccc3)n2)cc1 -2.13%
C=C(Nc1ccc(OC)cc1)C(=O)OC 2.61%
CC1(OC(=O)CCc2ccccc2)C(=O)C=C2C=C(c3ccc(C#N)cc3)N(CC3CC3)C=C2C1=O (centres undefined) 0.691%
CCCCCCCc1cc2c(cn1)C(=O)C(C)(OC(C)=O)C(O)=C2Cl (centres undefined) -1.11%
CC(C)CON=C1C[C@@H](O)[C@@H](O)[C@@H]2[C@H]3C(=O)N(C[C@@H]4CCCO4)C(=O)[C@@H]3CC[C@H]12 -2.42%
COc1ccc(COC(=O)NN=C2C[C@@H](O)[C@@H](O)[C@@H]3[C@H]4C(=O)N(C5CCCCC5)C(=O)[C@@H]4CC[C@H]23)cc1 14.4%
COc1ccc2c(c1)[C@@H](NC(=O)C(F)(F)F)[C@@H]1CCCC[C@]21c1ccccc1 -1.76%
C=CCOC(=O)N[C@H](c1ccco1)C(C(C)=O)C(C)=O 0.702%
COc1ccc(O[C@H]2C=C[C@@H](c3ccccc3)O[C@H]2CON=C[C@@H](C)[C@H](OCc2ccccc2)C(C)C)cc1 4.82%
C[C@@H]1CC[C@H]2C(=O)N(Cc3ccc(Cl)cc3)C[C@@H](O)CN2[C@@H]1c1cccc(Br)c1 -0.616%
COC(=O)C1=C(C(=O)OC)[C@@H]2N(C)c3ccc(OC)cc3[C@@]23C[C@@H](C(=O)OC)N(C(=O)c2cccs2)C3=N1 -0.17%
CC1=C[C@@H](C)O[C@@]2(C1)C(=O)Nc1cccc(Br)c12 -2.09%
COC(=O)CC1c2ccccc2C(Cc2ccc3c(c2)OCO3)=C(C)N1C(=O)OC (centres undefined) 11.3%
C[C@@H]1CC[C@H]2C(=O)N3[C@@H](CC[C@@H](C)[C@@H]3c3ccc(Br)cc3)C(=O)N2[C@@H]1c1ccc(Br)cc1 3.45%
COc1ccc(-c2nc3c(c4c2C[C@H](c2ccccc2)OC4)CN(S(=O)(=O)c2ccc(NC(C)=O)cc2)CC3)c(C)c1 0.47%
C=CC[C@@]1(c2ccc(OC)cc2)Oc2ccccc2C2=NCCN=C21 -2.13%
CCCCCC1=CC2=C(C(=O)OC)C(c3ccccc3)NC(=O)N2CC1 (centres undefined) -2.33%
CCCC[C@]12Cc3ccccc3[C@H](O1)c1c(cc(-c3ccccc3)oc1=O)O2 -9.26%
C=CCOC(=O)N[C@@H](CCc1ccccc1)C(C(C)=O)C(C)=O 0.39%
CC(CCC(=O)OC[C@H]1O[C@H](C#Cc2ccccc2)C=C[C@H]1Oc1ccc(C)cc1)=NO[C@H](C)c1cn([C@H](CO)Cc2ccccc2)nn1 -1.74%
